Source: PubChem (National Center for Advancing Translational Sciences (NCATS))
Menin-MLL TR inh = qHTS Assay for Inhibitors Targeting the Menin-MLL Interaction in MLL Related Leukemias: Competition With Texas Red Labeled MLL-derived Mutant Peptide; O00255; Menin + Texas Red MLL mutant peptide, fluorescence polarization; Potency, µM (highest dose often 61.6 µM), usual class: inhibitors; hit rate 0.23% among 270,000; AID 1768, 2009; active = well fitted inhibition curve with a large enough effect in the polarisation, with a control signal flat, not every such curve was filed as active; inconclusive = small, poorly fitted or top-dose-only effect, or effect the other way, or a change in a side signal; inactive = no such curve, though single readings can be large or run the other way; the % refers to the polarisation
RGS12 GoLoco inh-1 = qHTS Assay for Inhibitors of RGS12 GoLoco Motif Activity (Red Fluorophore); Guanine nucleotide-binding protein G(i) subunit alpha-1 (Homo sapiens), P63096; Gai1:RGS12 GoLoco peptide FP, rhodamine, 10 min; Potency, µM (highest dose often 61.6 µM), usual class: inhibitors; hit rate 0.44% among 230,000; active = well fitted inhibition curve with a large enough effect, not every such curve was filed as active; inactive = no such curve, though single readings can be large or run the other way; also: nearly all actives have a fitted effect of over 30% in size
Target sequence (P63096 whole entry, looked up): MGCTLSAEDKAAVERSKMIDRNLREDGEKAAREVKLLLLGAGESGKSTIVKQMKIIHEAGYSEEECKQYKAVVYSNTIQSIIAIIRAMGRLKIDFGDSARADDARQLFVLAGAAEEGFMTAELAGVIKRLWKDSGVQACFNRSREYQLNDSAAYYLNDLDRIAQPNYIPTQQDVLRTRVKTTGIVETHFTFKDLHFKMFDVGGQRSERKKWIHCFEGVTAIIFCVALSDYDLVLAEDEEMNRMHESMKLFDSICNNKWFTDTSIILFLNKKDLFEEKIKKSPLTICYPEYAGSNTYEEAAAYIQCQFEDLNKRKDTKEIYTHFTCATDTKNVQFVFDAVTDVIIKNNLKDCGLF
Menin MLL FP FL = qHTS Assay for Inhibitors Targeting the Menin-MLL Interaction in MLL Related Leukemias: Competition With Fluorescein Labeled MLL-derived Peptide. Fluorescence polarization, fluorescein-MLL peptide displacement from menin. FP activity change, % at 61.4 µM. 290,000 tested, under 10 active; active = well fitted curve in the direction sought with a large enough effect in the polarisation, not every such curve was filed as active; inconclusive = small, poorly fitted or top-dose-only effect, or effect the other way, or a change in a side signal; inactive = no such curve, though single readings can be large or run the other way; the % refers to the polarisation
CXXC DNA block = qHTS Fluorescence Polarization Assay for Inhibitors of MLL CXXC domain - DNA interaction; Histone-lysine N-methyltransferase 2A (Homo sapiens), Q03164; MLL-CXXC / FITC-HOXA9 DNA fluorescence polarization; Potency, µM (titrated, usually from 115 µM), usual class: inhibitors; hit rate 0.037% among 290,000; AID 2662, 2010; active = well fitted inhibition curve with a large enough effect in the polarisation, with a control signal flat, not every such curve was filed as active; inconclusive = small, poorly fitted or top-dose-only effect, or effect the other way, or a change in a side signal; inactive = no such curve, though single readings can be large or run the other way; the % refers to the polarisation
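Steps: dispense CXXC domain solution (7 uM) → pin compounds or unlabeled HOX-A9 DNA control → 5 min ambient → add FLSN-HOX-A9 solution (50 nM) → spin → 30 min ambient → fluorescence polarization. Tris pH 7.5/NaCl/DTT/BSA buffer.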
RGS12 GoLoco inh-2 = Confirmation qHTS Assay for Inhibitors of RGS12 GoLoco Motif Activity (Red Fluorophore); shares compounds with RGS12 GoLoco inh-1; Gai1/rhodamine-RGS12 GoLoco peptide fluorescence polarization; Potency, µM (top dose mostly 57.1 µM), most hits filed as inhibitors; hit rate 50% among 110; AID 2390, 2010
MLL CXXC FP-Fl = qHTS Fluorescence Polarization (FP) Assay for Inhibitors of MLL CXXC domain - DNA interaction: Fluorescein FP; shares compounds with CXXC DNA block; MLL CXXC-DNA binding, fluorescein FP; Potency, µM (doses to about 345 µM), usual class: inhibitors; hit rate 70% among 200; AID 624160, 2012; also: nearly all actives have a fitted effect of over 80% in size
MLL CXXC FP-TR = qHTS Fluorescence Polarization (FP) Assay for Inhibitors of MLL CXXC domain - DNA interaction: Texas Red FP. shares compounds with CXXC DNA block. MLL CXXC-DNA binding, Texas Red fluorescence polarization. Potency, µM (highest dose often 345 µM), usual class: inhibitors. hit rate 40% among 200. AID 624161, 2012; also: nearly all actives have a fitted effect of over 75% in size
MLL CXXC HTRF = qHTS Fluorescence Polarization (FP) Assay for Inhibitors of MLL CXXC domain - DNA interaction: HTRF Assay; shares compounds with CXXC DNA block; MLL CXXC-DNA binding, HTRF, biochemical; Potency, µM (doses to about 172 µM), usual class: inhibitors; hit rate 30% among 210; also: nearly all actives have a fitted effect of over 80% in size
A number is an active result; [ ] = dose if it differs, or a comment. Many of the other results were omitted from the sample, so hits are more common in it than they were. Unless noted, calls follow the shape of the dose curve; as a rule, active = well fitted inhibition curve with a large enough effect; inconclusive = small, poorly fitted or top-dose-only effect; inactive = no such curve, though single readings can be large or run the other way.

For CN1C(=O)C(c2ccc([N+](=O)[O-])cc2[N+](=O)[O-])C(=O)N(C)C1=O the results were Menin-MLL TR inh inactive, Menin MLL FP FL inactive, CXXC DNA block 40µM, MLL CXXC FP-Fl inconclusive, MLL CXXC FP-TR inconclusive and MLL CXXC HTRF inactive.
Screening Cc1c(Cl)cccc1N1C(=O)NC(=O)/C(=C\c2cc(C)n(-c3cccc(C(=O)O)c3C)c2C)C1=O returned Menin-MLL TR inh inactive, Menin MLL FP FL inactive, CXXC DNA block inconclusive, MLL CXXC FP-Fl 7.1µM, MLL CXXC FP-TR 71µM and MLL CXXC HTRF inactive.
C[N+]12CCC(CC1)C(=C(c1ccccc1)c1ccccc1)C2 was read as Menin-MLL TR inh inactive, RGS12 GoLoco inh-1 11µM, Menin MLL FP FL inactive, CXXC DNA block inactive and RGS12 GoLoco inh-2 14µM.
Cc1cc(/C=C2\C(=O)NC(=O)N(c3cccc(F)c3)C2=O)c(C)n1-c1ccc(C(=O)O)c(Cl)c1 was read as Menin-MLL TR inh inactive, Menin MLL FP FL inconclusive, CXXC DNA block 13µM, MLL CXXC FP-Fl inactive, MLL CXXC FP-TR 89µM and MLL CXXC HTRF inactive.
Screening C(CCOCC1CO1)COCC1CO1 (centres undefined) returned RGS12 GoLoco inh-1 inactive.
Screening CNc1ccc2oc(C[C@@H]3OC4(CC[C@@H]3C)O[C@H]([C@@H](C)C(=O)c3ccc[nH]3)[C@H](C)C[C@H]4C)nc2c1C(=O)O (some centres undefined) returned RGS12 GoLoco inh-1 inactive.
`CCCCC/C=C\C/C=C\C/C=C\C/C=C\CCCC(=O)N(Cc1ccc(O)c(Cl)c1)Cc1ccc(O)c(Cl)c1` gave Menin-MLL TR inh inactive, RGS12 GoLoco inh-1 40µM and Menin MLL FP FL inactive.
Screening CCn1c(C)[n+](CC(O)COCC2CC=CCC2)c2ccccc21 (centres undefined) returned Menin-MLL TR inh inactive, RGS12 GoLoco inh-1 2.2µM, Menin MLL FP FL inactive, CXXC DNA block inactive and RGS12 GoLoco inh-2 14µM.
For CCCCOP(=O)(OCCCC)C(Nc1ccc(C(=O)OCC)cc1)c1ccncc1 (centres undefined) the results were Menin-MLL TR inh 3.2µM, Menin MLL FP FL inactive and CXXC DNA block inactive.
Screening C=C(C)c1ccccc1 (tested in a mixture with another compound) returned RGS12 GoLoco inh-1 inactive[14.2 µM].
For CN(N=O)c1cc(O)ccc1O the results were Menin-MLL TR inh inconclusive, RGS12 GoLoco inh-1 5.6µM, Menin MLL FP FL inactive, CXXC DNA block inactive and RGS12 GoLoco inh-2 inconclusive.
`CCC[N+]12CCC(CC1)C(C(O)(c1ccccc1)c1ccccc1)C2` (centres undefined) gave RGS12 GoLoco inh-1 inactive, Menin MLL FP FL inactive and CXXC DNA block inactive.
CCc1ccc(N2C(=O)NC(=O)/C(=C\c3cc(C)n(-c4cc(C(=O)O)cc(C(=O)O)c4)c3C)C2=O)cc1 was read as Menin-MLL TR inh inactive, Menin MLL FP FL inactive and CXXC DNA block inactive.
CCCC[N+]12CCC(CC1)C(Cc1ccccc1)C2 (centres undefined) was read as RGS12 GoLoco inh-1 inactive, Menin MLL FP FL inactive, CXXC DNA block inactive and RGS12 GoLoco inh-2 inactive.
O=C(O)c1cccc([As]=[As]c2cccc(C(=O)O)c2)c1 (centres undefined) was read as RGS12 GoLoco inh-1 inactive[14.2 µM].
Screening Cc1cc(/C=C2\C(=O)NC(=O)N(c3ccc(F)cc3)C2=O)c(C)n1-c1ccc(C(=O)O)cc1 returned Menin-MLL TR inh inactive, RGS12 GoLoco inh-1 inactive, Menin MLL FP FL inconclusive, CXXC DNA block inconclusive, MLL CXXC FP-Fl 36µM, MLL CXXC FP-TR 100µM and MLL CXXC HTRF inactive.
CC(C)CON=O was read as RGS12 GoLoco inh-1 inactive.
For Cc1ccc(N2C(=O)NC(=O)/C(=C\c3cc(C)n(-c4cc(C(=O)O)cc(C(=O)O)c4)c3C)C2=O)cc1 the results were Menin-MLL TR inh inactive, Menin MLL FP FL inactive, CXXC DNA block 8.9µM, MLL CXXC FP-Fl 36µM, MLL CXXC FP-TR 40µM and MLL CXXC HTRF 122µM.
For COc1cc2c(cc1OC)[C@@]13CCN4CC5=CCO[C@H](CC(=O)O)[C@@H]([C@H]1N2)[C@H]5C[C@H]43 the results were RGS12 GoLoco inh-1 inactive[14.2 µM].
Screening Cc1ccc(O)cc1 returned Menin-MLL TR inh inactive, RGS12 GoLoco inh-1 inactive and Menin MLL FP FL inactive.
For Cc1cc(/C=C2\C(=O)NC(=O)N(Cc3ccco3)C2=O)c(C)n1-c1ccc(C(=O)O)cc1 the results were RGS12 GoLoco inh-1 inactive, Menin MLL FP FL inactive, CXXC DNA block 28µM, MLL CXXC FP-Fl 1.4µM, MLL CXXC FP-TR 142µM and MLL CXXC HTRF inactive.
Cc1cc(/C=C2\C(=O)NC(=O)N(Cc3ccccc3Cl)C2=O)c(C)n1-c1ccc(C(=O)O)cc1 was read as Menin-MLL TR inh inconclusive, RGS12 GoLoco inh-1 inactive, Menin MLL FP FL inactive, CXXC DNA block inconclusive, MLL CXXC FP-Fl 14µM, MLL CXXC FP-TR 50µM and MLL CXXC HTRF inconclusive.
ClC(Cl)C(Cl)Cl was read as RGS12 GoLoco inh-1 inactive.
Screening Cc1ccc(N2C(=O)NC(=O)/C(=C\c3cc(C)n(-c4ccc(C(=O)O)cc4)c3C)C2=O)cc1 returned Menin-MLL TR inh inactive, Menin MLL FP FL inactive and CXXC DNA block inactive.
`C[N+]12CCC(CC1)C(C(O)(c1ccccc1)c1cccs1)C2` (centres undefined) gave Menin-MLL TR inh inactive, RGS12 GoLoco inh-1 3.5µM, Menin MLL FP FL inactive, CXXC DNA block inactive and RGS12 GoLoco inh-2 25µM.
Screening O=[N+]([O-])c1ccc(O)c([N+](=O)[O-])c1 returned Menin-MLL TR inh inactive, RGS12 GoLoco inh-1 inactive and Menin MLL FP FL inactive.
CCC#N was read as RGS12 GoLoco inh-1 inactive.
Cc1cc(/C=C2\C(=O)NC(=O)N(Cc3ccccc3)C2=O)c(C)n1-c1ccc(Cl)c(C(=O)O)c1 was read as Menin-MLL TR inh inactive, RGS12 GoLoco inh-1 inactive, Menin MLL FP FL inconclusive and CXXC DNA block inconclusive.
Screening CCOS(C)(=O)=O returned RGS12 GoLoco inh-1 22µM.
